Measurements from the supplement of paper PMC8728848.
Only a selection was taken, and the strongest signals are over-represented in it overall.

Legend:
Assay in all cases: glycan array binding signal (z-score within array); higher = stronger binding
Conditions in all cases: glycan notation: IUPAC condensed, linker removed
[1] = target: Fuc(a1-2)Gal(b1-3)[Fuc(a1-4)]GlcNAc(b1-2)Man(a1-3)[Fuc(a1-2)Gal(b1-3)[Fuc(a1-4)]GlcNAc(b1-2)Man(a1-6)]Man(b1-4)GlcNAc(b1-4)GlcNAc
How it was run: (§1)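 Glycan array binding is given as a within-array Z-score, which can be read as non-binding when negative. The arrays, 3228 of them, came from the Consortium for Functional Glycomics database and were retained only where the protein sequence was available. Z-scores were averaged across arrays of the same protein sequence at different concentrations or buffers and across linkers.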

[2] = target: Fuc(a1-2)Gal(b1-4)GlcNAc(b1-3)Gal(b1-4)GlcNAc
How it was run: as §1

[3] = target: Fuc(a1-2)Gal6S(b1-4)Glc6S
How it was run: as §1

[4] = target: Fuc(a1-2)[GalNAc(a1-3)]Gal(b1-4)GlcNAc(b1-3)Gal(b1-4)GlcNAc(b1-3)Gal(b1-4)GlcNAc
How it was run: as §1

[5] = target: Fuc(a1-3)[Gal3S(b1-4)]Glc6S
How it was run: as §1

[6] = target: Fuc(a1-3)[Neu5Ac(a2-3)]Gal(b1-4)GlcNAc(b1-3)GalNAc
How it was run: as §1

[7] = target: Gal(b1-3)GalNAc(a1-3)[Fuc(a1-2)]Gal(b1-4)Glc
How it was run: as §1

[8] = target: Gal(b1-3)GalNAc(a1-3)[Fuc(a1-2)]Gal(b1-4)GlcNAc
How it was run: as §1

[9] = target: Gal(b1-3)GlcNAc(b1-2)Man(a1-3)[Gal(b1-3)GlcNAc(b1-2)Man(a1-6)]Man(b1-4)GlcNAc(b1-4)[Fuc(a1-6)]GlcNAc
How it was run: as §1

[10] = target: Gal(b1-3)GlcNAc(b1-3)Gal(b1-3)GlcNAc
How it was run: as §1

[11] = target: Gal(b1-4)GlcNAc(b1-2)Man(a1-3)[Gal(b1-4)GlcNAc(b1-2)Man(a1-6)]Man(b1-4)GlcNAc(b1-4)[Fuc(a1-6)]GlcNAc
How it was run: as §1

[12] = target: Gal(b1-4)GlcNAc(b1-3)[Gal(b1-4)GlcNAc(b1-6)]Gal(b1-4)GlcNAc
How it was run: as §1

Glc(a1-6)Glc(a1-6)Glc = target: Glc(a1-6)Glc(a1-6)Glc
How it was run: as §1

GlcA(b1-6)Gal = target: GlcA(b1-6)Gal
How it was run: as §1

[13] = target: GlcNAc(a1-6)Gal(b1-4)GlcNAc
How it was run: as §1

[14] = target: GlcNAc(b1-2)Man(a1-3)[GlcNAc(b1-2)Man(a1-6)]Man(b1-4)GlcNAc(b1-4)GlcNAc
How it was run: as §1

[15] = target: GlcNAc(b1-2)Man(a1-3)[GlcNAc(b1-2)Man(a1-6)]Man(b1-4)GlcNAc(b1-4)[Fuc(a1-6)]GlcNAc
How it was run: as §1

[16] = target: GlcNAc(b1-3)[GlcNAc(b1-4)][GlcNAc(b1-6)]GlcNAc
How it was run: as §1

[17] = target: GlcNAc(b1-3)[GlcNAc(b1-6)]GalNAc
How it was run: as §1

[18] = target: GlcNAc(b1-4)GlcNAc(b1-4)GlcNAc
How it was run: as §1

[19] = target: Man(a1-2)Man(a1-3)[Man(a1-2)Man(a1-6)]Man
How it was run: as §1

[20] = target: Man(a1-2)Man(a1-3)[Man(a1-2)Man(a1-6)]Man(a1-6)[Man(a1-2)Man(a1-2)Man(a1-3)]Man
How it was run: as §1

[21] = target: Neu5Ac(a2-3)Gal(b1-4)GlcNAc(b1-6)[Neu5Ac(a2-3)Gal(b1-3)]GalNAc
How it was run: as §1

[22] = target: Neu5Ac(a2-3)Gal(b1-4)[Fuc(a1-3)]GlcNAc(b1-3)Gal(b1-4)GlcNAc
How it was run: as §1

[23] = target: Neu5Ac(a2-3)GalNAc(b1-4)GlcNAc
How it was run: as §1

[24] = target: Neu5Ac(a2-6)Gal(b1-4)GlcNAc(b1-2)Man(a1-3)[Neu5Ac(a2-6)Gal(b1-4)GlcNAc(b1-2)Man(a1-6)]Man(b1-4)GlcNAc(b1-4)GlcNAc
How it was run: as §1

[25] = target: Neu5Ac(a2-6)Gal(b1-4)GlcNAc(b1-2)Man(a1-6)[Man(a1-3)]Man(b1-4)GlcNAc(b1-4)GlcNAc
How it was run: as §1

[26] = target: Neu5Ac(a2-8)Neu5Ac(a2-8)Neu5Ac(a2-3)Gal(b1-4)Glc
How it was run: as §1

[27] = target: Neu5Ac(b2-6)Gal(b1-4)GlcNAc
How it was run: as §1

[28] = target: Fuc(a1-2)[Gal(a1-3)]Gal(b1-4)GlcNAc
How it was run: as §1

[29] = target: Fuc(a1-2)[GalNAc(a1-3)]Gal(b1-3)GalNAc(a1-3)[Fuc(a1-2)]Gal(b1-4)GlcNAc
How it was run: as §1

[30] = target: Fuc(a1-3)[Gal(b1-4)]GlcNAc(b1-6)[Gal(b1-3)GlcNAc(b1-3)]Gal(b1-4)Glc
How it was run: as §1

[31] = target: Fuc(a1-3)[Gal(b1-4)]GlcNAc6S
How it was run: as §1

[32] = target: Fuc(a1-3)[Gal3S(b1-4)]GlcNAc
How it was run: as §1

[33] = target: Gal(a1-3)Gal(b1-4)[Fuc(a1-3)]GlcNAc(b1-2)Man(a1-3)[Gal(a1-3)Gal(b1-4)[Fuc(a1-3)]GlcNAc(b1-2)Man(a1-6)]Man(b1-4)GlcNAc(b1-4)GlcNAc
How it was run: as §1

[34] = target: Gal(b1-3)GalNAc(b1-4)Gal(b1-4)Glc
How it was run: as §1

[35] = target: Gal(b1-4)GlcNAc(b1-3)Gal(b1-4)Glc
How it was run: as §1

[36] = target: Gal3S(b1-4)[Fuc(a1-3)]Glc6S
How it was run: as §1

Gal3S4S(b1-4)GlcNAc = target: Gal3S4S(b1-4)GlcNAc
How it was run: as §1

Gal3S6S(b1-4)GlcNAc6S = target: Gal3S6S(b1-4)GlcNAc6S
How it was run: as §1

Gal4S6S(b1-4)GlcNAc = target: Gal4S6S(b1-4)GlcNAc
How it was run: as §1

Gal6S(b1-4)Glc6S = target: Gal6S(b1-4)Glc6S
How it was run: as §1

Gal6S(b1-4)GlcNAc = target: Gal6S(b1-4)GlcNAc
How it was run: as §1

Gal6S(b1-4)GlcNAc6S = target: Gal6S(b1-4)GlcNAc6S
How it was run: as §1

GalNAc(b1-3)GalNAc = target: GalNAc(b1-3)GalNAc
How it was run: as §1

[37] = target: GlcNAc(a1-4)Gal(b1-4)GlcNAc(b1-3)Gal(b1-4)[Fuc(a1-3)]GlcNAc(b1-3)Gal(b1-4)[Fuc(a1-3)]GlcNAc
How it was run: as §1

GlcNAc(b1-3)Gal(b1-4)Glc = target: GlcNAc(b1-3)Gal(b1-4)Glc
How it was run: as §1

[38] = target: GlcNAc(b1-4)[GlcNAc(b1-6)]GalNAc
How it was run: as §1

[39] = target: Man(a1-3)[Man(a1-6)]Man(a1-6)[Man(a1-3)]Man
How it was run: as §1

[40] = target: Neu5Ac(a2-3)Gal(b1-4)[Fuc(a1-3)]GlcNAc(b1-3)GalNAc
How it was run: as §1

[41] = target: Neu5Ac(a2-3)[GalNAc(b1-4)]Gal(b1-4)Glc
How it was run: as §1

[42] = target: Neu5Ac(a2-6)Gal(b1-4)GlcNAc
How it was run: as §1

[43] = target: Neu5Ac(a2-6)Gal(b1-4)GlcNAc(b1-2)Man(a1-6)Man(b1-4)GlcNAc(b1-4)GlcNAc
How it was run: as §1

B1: LcH (Lens culinaris), P02870 (protein)
chain: TETTSFSITKFSPDQQNLIFQGDGYTGKEGLTLTKVSKETGGRALYSTPIHIWDRDTVNVANFVTNGSQVFRESPNGYNVADGFTFFIAPVDTKPQTGGGYLGVFYNGKEYDKTSQTVAVEFDTFYNAAWDPSNKERHIGIDVNSIKSVNTKSWNLQNGVTSYTLNEVVPLKDVVPEWVRIGFSATTGAEFAAQEVHSWSFNSQLGHTSKS
glycan array binding signal (z-score) [1]: -0.091
glycan array binding signal (z-score) [2]: -0.141
glycan array binding signal (z-score) [3]: -0.104
glycan array binding signal (z-score) [4]: -0.108
glycan array binding signal (z-score) [5]: -0.119
glycan array binding signal (z-score) [6]: -0.132
glycan array binding signal (z-score) [7]: -0.147
glycan array binding signal (z-score) [8]: -0.093
glycan array binding signal (z-score) [9]: 14.3
glycan array binding signal (z-score) [10]: -0.142
glycan array binding signal (z-score) [11]: 9.53
glycan array binding signal (z-score) [12]: -0.138
glycan array binding signal (z-score) (Glc(a1-6)Glc(a1-6)Glc): -0.098
glycan array binding signal (z-score) (GlcA(b1-6)Gal): -0.111
glycan array binding signal (z-score) [13]: -0.102
glycan array binding signal (z-score) [14]: 1.2
glycan array binding signal (z-score) [15]: 6.22
glycan array binding signal (z-score) [16]: -0.125
glycan array binding signal (z-score) [17]: -0.082
glycan array binding signal (z-score) [18]: -0.107
glycan array binding signal (z-score) [19]: 1.24
glycan array binding signal (z-score) [20]: 3.73
glycan array binding signal (z-score) [21]: -0.129
glycan array binding signal (z-score) [22]: -0.046
glycan array binding signal (z-score) [23]: -0.118
glycan array binding signal (z-score) [24]: -0.12
glycan array binding signal (z-score) [25]: -0.124
glycan array binding signal (z-score) [26]: -0.138
glycan array binding signal (z-score) [27]: -0.111

B2: Pp2-A2 (Arabidopsis thaliana), Q07098 (protein)
chain: MPSNGDLDRQIEQLMECKPLSEADVRTLCDQARAILVEEYNVQPVKCPVTVCGDIHGQFYDLIELFRIGGNAPDTNYLFMGDYVDRGYYSVETVSLLVALKVRYRDRLTILRGNHESRQITQVYGFYDECLRKYGNANVWKYFTDLFDYLPLTALIESQVFCLHGGLSPSLDTLDNIRSLDRIQEVPHEGPMCDLLWSDPDDRCGWGISPRGAGYTFGQDIAAQFNHNNGLSLISRAHQLVMEGFNWCQDKNVVTVFSAPNYCYRCGNMAAILEIGENMEQNFLQFDPAPRQVEPDTTRKTPDYFL
glycan array binding signal (z-score) [1]: 2.08
glycan array binding signal (z-score) [28]: -0.404
glycan array binding signal (z-score) [29]: 0.21
glycan array binding signal (z-score) [30]: -0.662
glycan array binding signal (z-score) [31]: 0.633
glycan array binding signal (z-score) [32]: -0.461
glycan array binding signal (z-score) [33]: -0.298
glycan array binding signal (z-score) [34]: -0.181
glycan array binding signal (z-score) [35]: -0.032
glycan array binding signal (z-score) [36]: 4.36
glycan array binding signal (z-score) (Gal3S4S(b1-4)GlcNAc): 6.14
glycan array binding signal (z-score) (Gal3S6S(b1-4)GlcNAc6S): 4.5
glycan array binding signal (z-score) (Gal4S6S(b1-4)GlcNAc): 4.54
glycan array binding signal (z-score) (Gal6S(b1-4)Glc6S): 4.11
glycan array binding signal (z-score) (Gal6S(b1-4)GlcNAc): -0.117
glycan array binding signal (z-score) (Gal6S(b1-4)GlcNAc6S): 2.28
glycan array binding signal (z-score) (GalNAc(b1-3)GalNAc): -0.683
glycan array binding signal (z-score) [37]: 5.17
glycan array binding signal (z-score) [13]: -0.835
glycan array binding signal (z-score) (GlcNAc(b1-3)Gal(b1-4)Glc): -0.721
glycan array binding signal (z-score) [38]: -0.771
glycan array binding signal (z-score) [39]: 0.061
glycan array binding signal (z-score) [40]: 4.64
glycan array binding signal (z-score) [41]: -0.213
glycan array binding signal (z-score) [42]: -0.266
glycan array binding signal (z-score) [43]: -0.465
